Laboratory results from ChEMBL document CHEMBL4808148, “HDAC6 screening dataset using tau-based substrate in an enzymatic assay yields selective inhibitors and activators” (2021).
Values joined by “and” are separate entries in the source; they are usually repeats but may differ in a detail not shown here. Identical values can stand only once. The whole screen tested about 5,600 compounds, of which about 150 (2.7%) showed an effect of 50% or more. The list comes from a sample in which strong results are over-represented; it also holds similar structures and randomly drawn compounds. Residues, ends and D or L forms follow the SMILES beside them.

Tests used:
[1] = target: T1, Protein deacetylase HDAC6 (Homo sapiens) (UniProt Q9UBN7); conditions: at 10 µM
T1 sequence (whole entry): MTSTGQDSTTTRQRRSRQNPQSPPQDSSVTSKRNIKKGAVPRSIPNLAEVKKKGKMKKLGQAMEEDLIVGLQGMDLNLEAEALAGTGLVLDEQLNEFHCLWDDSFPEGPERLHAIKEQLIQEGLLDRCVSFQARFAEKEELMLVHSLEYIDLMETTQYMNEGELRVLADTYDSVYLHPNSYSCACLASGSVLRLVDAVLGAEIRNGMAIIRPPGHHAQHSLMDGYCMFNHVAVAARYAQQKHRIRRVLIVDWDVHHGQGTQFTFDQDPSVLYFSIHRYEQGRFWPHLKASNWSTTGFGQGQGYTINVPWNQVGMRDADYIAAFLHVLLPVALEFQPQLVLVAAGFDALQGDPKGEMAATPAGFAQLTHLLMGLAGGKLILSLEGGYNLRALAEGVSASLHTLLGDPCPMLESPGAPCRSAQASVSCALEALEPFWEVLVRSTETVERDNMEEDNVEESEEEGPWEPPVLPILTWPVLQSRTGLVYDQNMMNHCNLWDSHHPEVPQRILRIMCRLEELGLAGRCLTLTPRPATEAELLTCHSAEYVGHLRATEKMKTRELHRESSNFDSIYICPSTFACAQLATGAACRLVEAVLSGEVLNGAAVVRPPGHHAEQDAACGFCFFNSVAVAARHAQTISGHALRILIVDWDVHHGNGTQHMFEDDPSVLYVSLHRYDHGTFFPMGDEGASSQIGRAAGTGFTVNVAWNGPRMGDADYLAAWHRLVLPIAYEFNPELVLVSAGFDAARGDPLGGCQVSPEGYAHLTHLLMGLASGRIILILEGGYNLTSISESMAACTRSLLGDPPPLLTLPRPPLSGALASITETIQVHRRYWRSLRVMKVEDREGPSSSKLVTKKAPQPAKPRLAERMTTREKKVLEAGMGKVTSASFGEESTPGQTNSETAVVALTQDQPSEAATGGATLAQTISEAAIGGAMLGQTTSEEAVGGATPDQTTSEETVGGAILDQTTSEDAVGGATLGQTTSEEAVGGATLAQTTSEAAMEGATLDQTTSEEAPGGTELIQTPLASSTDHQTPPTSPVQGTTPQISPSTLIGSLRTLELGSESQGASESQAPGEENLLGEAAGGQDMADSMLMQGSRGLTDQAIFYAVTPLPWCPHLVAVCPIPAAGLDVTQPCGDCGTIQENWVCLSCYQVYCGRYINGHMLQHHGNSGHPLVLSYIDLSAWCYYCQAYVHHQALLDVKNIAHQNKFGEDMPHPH

[2] = target: Protein deacetylase HDAC6 (Homo sapiens) (UniProt Q9UBN7); conditions: at 10 µM; remark: listed apart in the source

## Cc1oc(-c2ccccc2)nc1CCOc1ccc(CC2SC(=O)NC2=O)c2sccc12 (centres undefined)
[1]
  inhibition: -4.87%

## CC(=O)Nc1ccc(OC(C)=O)cc1
[1]
  inhibition: -1.45%

## CC(C)c1c2cc(-c3ccnc(N[C@H]4CC[C@H](NC5CCOCC5)CC4)n3)ccc2nn1C
[1]
  inhibition: 1.08%

## CC(C)Oc1ccc(-c2nn([C@@H](C)c3oc4ccc(F)cc4c(=O)c3-c3cccc(F)c3)c3ncnc(N)c23)cc1F
[1]
  inhibition: 2.17%

## N=C(N)Nc1ccc(C(=O)Oc2ccc3cc(C(=N)N)ccc3c2)cc1
[1]
  inhibition: 98.3%

## COc1ccc(S(=O)(=O)N2CCCN(S(=O)(=O)c3ccc(OC)c(OC)c3)CC2)cc1OC
[1]
  inhibition: -6.17%

## CN(C)c1ccc(C(=O)NCCCCCCC(=O)NO)cc1
[1]
  inhibition: 97.6%

## CC(C)(S)C(=O)N[C@@H](CS)C(=O)O
[1]
  inhibition: 6.63%

## O=C(CC1CC(c2ccc(F)cc2F)=NO1)N1CCOCC1 (racemic)
[1]
  inhibition: 64.3%

## O=C1NN(C(=O)Nc2ccc(Br)cc2)[C@@H](c2ccccc2)[C@@H]1c1ccccc1
[1]
  inhibition: 13.1%

## CC(=O)N(O)[C@@H]1c2cc(C#N)ccc2OC(C)(C)[C@H]1O
[1]
  inhibition: -2.08%

## CCCCCCCCC(=O)NCc1ccc(O)c(OC)c1
[1]
  inhibition: 58.8%

## N=C(N)NC(=O)c1nc(Cl)c(N)nc1N
[1]
  inhibition: -8.95%

## CC(=O)N1CCC[C@H]1C(=O)N[C@@H](Cc1cnc[nH]1)C(=O)N[C@@H](CO)C(=O)N[C@@H](CS)C(=O)N[C@@H](CC(N)=O)C(N)=O (Ac-PHSCN-NH2)
[1]
  inhibition: -4.4%

## c1cc(-c2cnn3cc(-c4ccc(OCCN5CCCCC5)cc4)cnc23)ccn1
[1]
  inhibition: 60.7%

## CCC(=O)NO
[1]
  inhibition: 44.5%

## Cc1oc2ccccc2c1CNC(=O)NCc1cccs1
[1]
  inhibition: 2.62%

## O=C(CCCS)NC1CCN(C(=O)COc2ccc(Cl)cc2Cl)CC1
[1]
  inhibition: 7.84%

## CCCSc1ccc2[nH]c(NC(=O)OC)nc2c1
[1]
  inhibition: 41.8%

## SATRAPLATIN, CHEMBL3833367
[2]
  inhibition: -6.7%

## O=c1cc(-c2ccc(O)c(O)c2)oc2cc(O)cc(O)c12
[1]
  inhibition: 51.1%

## c1cnc(NCc2ccc(CNc3ncccn3)cc2)nc1
[1]
  inhibition: 0.03%

## CS(=O)(=O)OC[C@H](O)[C@@H](O)COS(C)(=O)=O
[1]
  inhibition: 2%

## O=C(Nc1ccc(Br)cc1)c1cc(Br)cc(Br)c1O
[1]
  inhibition: 47.3%

## C[C@H](N/C(=N/C#N)Nc1cccc2ncccc12)c1ccccc1
[1]
  inhibition: -5.84%

## COC(=O)C1=C(C)N(C)C(C)=C(C(=O)OC)C1c1ccc(C(F)(F)F)cc1
[1]
  inhibition: 1.92%

## CCc1nc2c(C)nc(C)cc2n1-c1ccc(CCNC(=O)NS(=O)(=O)c2ccc(C)cc2)cc1
[1]
  inhibition: -2.18%

## O=c1c2c[nH]c3ccccc3c-2nn1-c1ccc(Cl)cc1
[1]
  inhibition: 37.8%

## O=C(Nc1ccc(S(=O)(=O)Nc2ccccc2Cl)c(Cl)c1)c1ccccn1
[1]
  inhibition: 13.9%

## Cc1c(Cl)cccc1S(=O)(=O)Nc1nc(CC(=O)N2CCN(C)CC2)cs1
[1]
  inhibition: 4.81%

## Cc1cc(O)cc2c1O[C@@](C)(CCC[C@@H](C)CCC[C@@H](C)CCCC(C)C)CC2
[1]
  inhibition: -3.19%

## COc1cccc(OC)c1-c1ccc(C[C@H](NC(=O)c2c(Cl)cccc2Cl)C(=O)O)cc1
[1]
  inhibition: -2.4%

## CCOC(=O)Nc1ccc(NCc2c(C)cc(C)cc2C)cc1N
[1]
  inhibition: -1.7%

## NC[C@H]1O[C@H](O[C@H]2[C@H](O)[C@@H](O[C@H]3O[C@H](CO)[C@@H](O)[C@H](N)[C@H]3O)[C@H](N)C[C@@H]2N)[C@H](N)C[C@@H]1O
[1]
  inhibition: -5.82%

## O=C(NNc1ccccc1)c1ccncc1
[1]
  inhibition: -5.35%

## COc1cc(O)c(C(=O)c2ccccc2)cc1S(=O)(=O)O
[1]
  inhibition: 2.56%

## Cc1cn2c(N)c(Cl)cc(C(=O)NCC3CCN(CC(C)C)CC3)c2n1
[1]
  inhibition: 4.88%

## COc1ccccc1OC(=O)c1ccccc1OC(C)=O
[1]
  inhibition: -4.29%

## COc1cc(CNC(=O)CCCC/C=C/C(C)C)ccc1O
[1]
  inhibition: -2.58%

## CCO[C@@H](Cc1ccc(OCCn2c(C)ccc2-c2ccc(SC)cc2)cc1)C(=O)O
[1]
  inhibition: 46.3%

## O=C1C[C@@]2(C(=O)N1)C(=O)N(Cc1ccc(Br)cc1F)C(=O)c1cccn12
[1]
  inhibition: -2.35%

## NC[C@H]1O[C@H](O[C@H]2[C@H](O[C@@H]3O[C@H](CO)[C@@H](O)[C@H]3O)[C@@H](O)[C@H](N)C[C@@H]2N)[C@H](N)[C@@H](O)[C@@H]1O
[1]
  inhibition: -5.95% and -3.47%

## NC[C@@H]1O[C@H](O[C@H]2[C@@H](O)[C@H](O[C@@H]3[C@@H](O)[C@H](N)C[C@H](N)[C@H]3O[C@H]3O[C@H](CO)[C@@H](O)[C@H](O)[C@H]3N)O[C@@H]2CO)[C@H](N)[C@@H](O)[C@@H]1O
[1]
  inhibition: 80.2%

## O=[Si]=O.O=[Si]=O.O=[Si]=O.O=[Si]=O.[O]=[Mg].[O]=[Mg].[O]=[Mg]
[1]
  inhibition: 97.2%
